Experimental data reported in PubChem BioAssay.
Calls of active or inactive are those of the source.

Legend:
[1] = adipocyte viability effects, profiling panel, cell-based, 3T3-L1 adipocytes, calcein-AM fluorescence, 48 h, basal (AID 1163); conditions: 3T3-L1 adipocytes viability, higher = more signal
[2] = HepG2 cell viability effects, profiling panel, calcein-AM fluorescence, 48 h, basal (AID 1164); conditions: higher = more signal
[3] = MM1S cell viability effects, profiling panel, calcein-AM fluorescence, 48 h, basal (AID 1165); conditions: higher = more signal;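 also: viability of MM1S multiple myeloma cells under basal unstimulated conditions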
[4] = basal RPMI8226 viability, no added stimulus, profiling panel, cell-based, calcein-AM fluorescence, 48 h, PK04 Diversity Set (AID 1166); conditions: RPMI8226 myeloma viability, higher = more signal;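 also: cells grown under basal conditions without added stimulus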
[5] = basal HepG2 mitochondrial membrane potential changes, profiling panel, cell-based, JC-1 fluorescence, 24 h, 100 nL compound (AID 1167); conditions: higher = more signal
[6] = basal 3T3-L1 adipocyte mitochondrial potential changes, profiling panel, cell-based, JC-1 fluorescence, 3T3-L1 adipocytes, 24 h, 100 nL compound (AID 1168); conditions: JC-1 mitochondrial fluorescence, higher = more signal, called active from +8 up or from −8 down
[7] = basal RPMI8226 mitochondrial membrane potential changes, profiling panel, cell-based, JC-1 fluorescence, 24 h, 100 nL compound (AID 1169); conditions: RPMI8226 myeloma, JC-1 mitochondrial potential fluorescence, higher = more signal
[8] = basal MM1S mitochondrial membrane potential changes, profiling panel, cell-based, JC-1 fluorescence, 24 h, 100 nL compound (AID 1170); conditions: higher = more signal
[9] = A549 lung cancer cell viability effects, profiling panel, resazurin fluorescence, 24 h, PK04 Diversity Set (AID 1171); conditions: higher = more signal, called active from +8 up or from −8 down
[10] = HepG2 liver cancer cell viability effects, profiling panel, resazurin fluorescence, 24 h, PK04 Diversity Set (AID 1172); conditions: higher = more signal
[11] = basal S. cerevisiae growth modulation, no modifier, primary screen, OD600, strain BY4716, 24 h, basal condition (AID 1173); conditions: OD600, 24 h, higher = more signal, called active from +8 up or from −8 down
[12] = MM1S myeloma cell viability, profiling panel, resazurin fluorescence, basal, 24 h, PK04 Diversity Set (AID 1174); conditions: higher = more signal, called active from +8 up or from −8 down;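 also: MM1S multiple myeloma cell line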
[13] = target: Dihydroorotate dehydrogenase (quinone), mitochondrial (Plasmodium falciparum (isolate 3D7)) (UniProt Q08210); assay: PfDHODH enzyme inhibitors, primary screen, biochemical, C-terminal His tag, absorbance 600 nm (AID 1175); conditions: DCIP absorbance 600 nm, higher = more signal, called active from +8 up or from −8 down;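 also: recombinant parasite enzyme with a five histidine tag at its C terminus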
Chain of Dihydroorotate dehydrogenase (quinone), mitochondrial (Plasmodium falciparum (isolate 3D7)) (Q08210 whole entry, looked up): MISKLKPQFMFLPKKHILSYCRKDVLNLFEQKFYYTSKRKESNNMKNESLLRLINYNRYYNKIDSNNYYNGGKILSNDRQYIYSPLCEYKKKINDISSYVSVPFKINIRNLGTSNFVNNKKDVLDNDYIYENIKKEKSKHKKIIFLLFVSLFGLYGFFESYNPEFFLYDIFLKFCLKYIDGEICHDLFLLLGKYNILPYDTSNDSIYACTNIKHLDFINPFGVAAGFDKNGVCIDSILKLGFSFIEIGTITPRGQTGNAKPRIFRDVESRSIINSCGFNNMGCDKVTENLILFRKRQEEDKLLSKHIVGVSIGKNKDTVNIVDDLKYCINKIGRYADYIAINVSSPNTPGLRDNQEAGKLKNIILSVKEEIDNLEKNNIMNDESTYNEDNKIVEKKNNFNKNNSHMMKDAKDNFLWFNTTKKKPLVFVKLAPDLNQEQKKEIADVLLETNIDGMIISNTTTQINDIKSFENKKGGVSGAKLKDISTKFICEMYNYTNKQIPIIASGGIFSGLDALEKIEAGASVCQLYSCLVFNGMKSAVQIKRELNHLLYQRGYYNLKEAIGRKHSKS

[14] = S. cerevisiae RM11-1a growth modifiers, primary screen, strain RM11-1a, OD600, basal, 24 h (AID 1177); conditions: OD600, 24 h, higher = more signal, called active from +8 up or from −8 down;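 also: cultures grown under basal conditions with no added stressor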
[15] = E. coli acrAB mutant growth effects, primary screen, E. coli filamentation inducers, strain DRC39, OD650, 24 h (AID 1178); conditions: higher = more signal, called active from +8 up or from −8 down;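 also: growth measured as culture turbidity by optical density at 650 nm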
[16] = E. coli acrAB mutant growth effects, primary screen, E. coli filamentation inducers, strain DRC39, OD650, 48 h (AID 1179);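 also: screen aims at cell division blockers that make cells filament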; conditions: E. coli DRC39 delta-acrAB growth, higher = more signal, called active from +8 up or from −8 down
[17] = RPMI8226 myeloma cell viability, profiling panel, resazurin fluorescence, basal, 24 h, PK04 Diversity Set (AID 1180); conditions: higher = more signal;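 also: RPMI8826 multiple myeloma cell line at 5000 cells per well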
[18] = target: E3 ubiquitin-protein ligase XIAP (Homo sapiens) (UniProt P98170); assay: XIAP binders, primary screen, biophysical, small-molecule microarray, fluorescence 635 nm (AID 1181); conditions: small-molecule microarray binding, higher = more signal;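 also: score merges 667 nm emission and signal to noise over triplicate slides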
Chain of E3 ubiquitin-protein ligase XIAP (Homo sapiens) (P98170 whole entry, looked up): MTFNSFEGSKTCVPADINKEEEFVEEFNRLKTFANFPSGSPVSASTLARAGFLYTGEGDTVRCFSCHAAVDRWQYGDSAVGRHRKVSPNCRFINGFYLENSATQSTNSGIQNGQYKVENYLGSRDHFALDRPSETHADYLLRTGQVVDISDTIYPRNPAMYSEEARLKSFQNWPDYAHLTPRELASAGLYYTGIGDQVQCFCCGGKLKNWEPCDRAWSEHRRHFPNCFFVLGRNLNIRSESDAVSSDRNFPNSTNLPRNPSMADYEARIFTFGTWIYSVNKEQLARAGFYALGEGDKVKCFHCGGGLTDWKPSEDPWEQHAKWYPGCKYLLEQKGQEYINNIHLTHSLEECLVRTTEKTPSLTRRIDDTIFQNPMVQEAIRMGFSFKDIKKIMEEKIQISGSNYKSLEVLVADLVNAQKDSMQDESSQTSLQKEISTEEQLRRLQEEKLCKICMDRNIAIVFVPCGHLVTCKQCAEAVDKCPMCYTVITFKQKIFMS

[19] = test system: XIP peptide (Xip251-270) binding; assay: small-molecule binders of XIP peptide, primary screen, biochemical, small-molecule microarray, fluorescence 635/667 nm, 0.1 µg/mL protein (AID 1182); conditions: fluorescent protein binding, 635 nm, higher = more signal, called active from +8 up or from −8 down
[20] = test system: XIP peptide (Xip251-270); assay: small-molecule binders of XIP peptide, primary screen, biochemical, small-molecule microarray, fluorescence 635/667 nm, 0.5 µg/mL protein (AID 1183); conditions: small-molecule microarray binding, fluorescence 635 nm; higher = more signal

SMILES	z-score [1]	z-score [2]	z-score [3]	z-score [4]	z-score [5]	z-score [6]	z-score [7]	z-score [8]	z-score [9]	z-score [10]	z-score [11]	z-score [12]	composite z-score [13]	z-score [14]	z-score [15]	z-score [16]	z-score [17]	composite z-score [18]	composite z-score [19]	composite z-score [20]
CC(=O)NCCCC[C@@H]1NC(=O)[C@@H]2C[C@H](C(=O)O)[C@H](c3cccc(OCCO)c3)N2C1=O	0.75	-0.988	-1.8	0.267	1.31	0.317 (inactive)	0.501	0.483	0.537 (inactive)	0.377	0.178 (inactive)	0.636 (inactive)	-0.252 (inactive)	1.2 (inactive)	0.504 (inactive)	0.167 (inactive)	0.873	-0.363	1.41 (inactive)	1
COCCOC(=O)N1C(=O)[C@@]2(c3cc(C#CCNC(N)=O)ccc31)[C@H](c1ccccc1OCCO)N1[C@H](c3ccccc3)[C@H](c3ccccc3)OC(=O)[C@H]1[C@@H]2C(=O)Nc1nc2ccccc2s1	1.32	-0.272	-1.56	0.501	-2.92	1.04 (inactive)	-1.06	-1.32	0.627 (inactive)	0.0177	-0.267 (inactive)	1.22 (inactive)	-0.183 (inactive)	1.17 (inactive)	-0.17 (inactive)	0.599 (inactive)	1.39	0.396	-0.377 (inactive)	0.501
CCOC(=O)C[C@H]1[C@H](OC(=O)c2ccc(-c3ccccc3)cc2)[C@@H](NC(=O)C2CCCCC2)c2cc(OCCCO)ccc2N1C(=O)c1ccc2ccccc2n1	1.25	-0.0303	0.881	0.179	2.69	1.82 (inactive)	-0.953	0.717	1.02 (inactive)	1.24	-0.275 (inactive)	1.22 (inactive)	0.478 (inactive)	-1.33 (inactive)	1.56 (inactive)	0.999 (inactive)	0.509	0.158	0.29 (inactive)	0.0417
COCCOC(=O)N1C(=O)[C@@]2(c3ccccc31)[C@H](C(=O)Nc1nc3ccccc3s1)[C@H]1C(=O)O[C@H](c3ccccc3)[C@H](c3ccccc3)N1[C@@H]2c1ccc(O)cc1	0.471	-1.49	-3.26	-3.76	-3.44	1.01 (inactive)	-1.05	-1.87	0.35 (inactive)	0.148	2.4 (inactive)	-1.22 (inactive)	-2.63 (inactive)	4.4 (inactive)	1.23 (inactive)	1.84 (inactive)	-0.898	-0.0025	1.03 (inactive)	0.748
COCCOC(=O)N1C(=O)[C@@]2(c3cc(C#CC4(O)CCCCCC4)ccc31)[C@H](C(=O)NC[C@H](O)c1ccccc1)[C@H]1C(=O)O[C@H](c3ccccc3)[C@H](c3ccccc3)N1[C@@H]2c1ccccc1OCCO	1.76	-1.41	-3.26	-3.76	-1.3	0.951 (inactive)	-0.939	-1.75	-0.0869 (inactive)	-0.0252	1.26 (inactive)	-1.35 (inactive)	0.811 (inactive)	3.05 (inactive)	0.634 (inactive)	1.05 (inactive)	-1.93	-0.105	0.551 (inactive)	0.751
C=C(C(=O)CC[C@@H](OC(C)=O)c1ccccc1OCCO)C(C)C	-0.161	-0.9	-0.951	0.0365	-0.75	0.544 (inactive)	-0.0109	0.0542	0.788 (inactive)	0.166	-13 (active)	0.932 (inactive)	-3.59 (inactive)	0.0933 (inactive)	1.33 (inactive)	0.928 (inactive)	1.57	-0.0163	0.888 (inactive)	0.565
CC(C)NC(=O)[C@@H]1c2ccccc2C(=O)N(Cc2cc(F)cc(C(F)(F)F)c2)[C@H]1c1ccc(CO)cc1	1.41	0.813	0.404	0.252	1.59	-0.64 (inactive)	-0.834	0.621	1.84 (inactive)	0.641	-0.518 (inactive)	1.39 (inactive)	-0.243 (inactive)	-0.284 (inactive)	1.33 (inactive)	0.326 (inactive)	1.5	-0.174	0.873 (inactive)	-1.01
Cc1ccc(S[C@]2(C(=O)NC3CC3)CC(=O)N(Cc3ccccc3C(F)(F)F)[C@@H]2c2ccc(CO)cc2I)cc1	0.421	-0.4	-2.65	-2.11	1.44	0.525 (inactive)	-0.513	-0.93	0.149 (inactive)	0.436	-8 (inactive)	-1.93 (inactive)	-2.6 (inactive)	-2.07 (inactive)	0.413 (inactive)	0.303 (inactive)	-1.84	-0.29	0.0437 (inactive)	-0.811
C#CCN1C(C(=O)OCC)OC[C@H]1c1ccccc1 (stereo not given in full)	0.714	-0.0851	0.712	-0.181	1.06	0.842 (inactive)	0.297	-0.316	-0.282 (inactive)	0.513	-6.25 (inactive)	1.49 (inactive)	0.253 (inactive)	-2.24 (inactive)	2.47 (inactive)	0.724 (inactive)	0.0912	-0.227	-0.0319 (inactive)	-0.258
COc1ccc(C#Cc2ccc3c(c2)[C@]2(C(=O)N3)[C@H](c3ccc(O)cc3)N3[C@H](c4ccccc4)[C@H](c4ccccc4)OC(=O)[C@H]3[C@@H]2C(N)=O)cc1	1.39	-4.79	-3.41	-4.61	-2.81	-0.0696 (inactive)	-1.32	-1.66	-1.62 (inactive)	-0.424	-0.379 (inactive)	-6.51 (inactive)	0.255 (inactive)	1.47 (inactive)	0.277 (inactive)	0.464 (inactive)	-6.8	0.237	0.0982 (inactive)	0.542
C=CCNC(=O)[C@@H]1[C@H]2C(=O)O[C@H](c3ccccc3)[C@H](c3ccccc3)N2[C@H](c2ccc(O)cc2)[C@@]12C(=O)N(C(=O)OCCOC)c1ccc(C#Cc3ccc(OC)cc3)cc12	1.24	0.216	-1.58	-2.52	-0.914	3.45 (inactive)	-0.351	0.0591	0.834 (inactive)	-0.35	-0.468 (inactive)	0.699 (inactive)	0.21 (inactive)	0.964 (inactive)	0.236 (inactive)	0.83 (inactive)	0.804	0.14	0.688 (inactive)	0.656
C[N+](C)(C)CCCCNC(=O)[C@@H]1C[C@@H]2C(=O)NCC(=O)N2[C@@H]1c1cccc(OCCO)c1	-0.0369	0.653	0.499	0.089	1.04	0.294 (inactive)	-0.361	-0.552	-0.105 (inactive)	0.165	-0.0902 (inactive)	1.38 (inactive)	-27.8 (active)	-1.21 (inactive)	1.87 (inactive)	1.77 (inactive)	0.356	0.602	0.71 (inactive)	0.865
C=CC[C@]1(C(=O)N(C)C)N=C(c2ccc(OCCCO)cc2)O[C@H]1c1ccccc1CN=[N+]=[N-]	0.988	1.18	-1.17	-0.862	2.11	0.0328 (inactive)	-0.942	-0.587	1.26 (inactive)	0.481	-1.26 (inactive)	0.838 (inactive)	-0.0916 (inactive)	-0.197 (inactive)	1.53 (inactive)	0.442 (inactive)	0.747	0.0471	0.137 (inactive)	0.53
COCCCN1C(=O)[C@@]2(Cc3ccccc31)c1ccccc1C(=O)N(Cc1ccccc1Cl)[C@H]2c1ccc(CO)cc1	-0.414	0.0836	0.712	0.485	1.58	1.33 (inactive)	0.15	0.828	-0.306 (inactive)	-0.384	-0.846 (inactive)	0.686 (inactive)	-12.4 (active)	-0.921 (inactive)	0.56 (inactive)	0.891 (inactive)	0.902	-0.0699	-0.31 (inactive)	0.107
CC(C)C(=C=CC[C@@H](O)c1ccc(CO)o1)CCO	-0.266	0.719	0.288	0.889	0.919	0.556 (inactive)	0.304	0.501	1.37 (inactive)	1.32	-1.13 (inactive)	1.07 (inactive)	-0.669 (inactive)	-0.332 (inactive)	2.09 (inactive)	1.39 (inactive)	1.18	-0.0036	0.676 (inactive)	-0.514
COC(=O)C1=CC(c2ccc(CO)cc2)=CC(c2cccs2)N(C)C=C1C(=O)OC (stereo not given)	2.32	-0.0015	-0.517	-0.257	0.636	0.375 (inactive)	-0.327	0.12	0.446 (inactive)	-0.419	-2.16 (inactive)	0.173 (inactive)	-1.75 (inactive)	-0.688 (inactive)	1.05 (inactive)	0.542 (inactive)	1.05	0.0049	1.84 (inactive)	0.302
CCCCC(=C=CC[C@H](O)c1cccc(OCCO)c1)CCO	1.07	-0.693	-1	-0.257	0.733	0.439 (inactive)	0.12	-0.0531	1.7 (inactive)	0.529	-1.41 (inactive)	1.31 (inactive)	-0.802 (inactive)	-0.114 (inactive)	1.3 (inactive)	0.749 (inactive)	0.837	0.0458	0.511 (inactive)	-0.97
NCCCCCCNC(=O)[C@@H]1C[C@@H]2C(=O)N[C@@H](Cc3ccccc3)C(=O)N2[C@@H]1c1ccc(O)cc1	1.09	-0.46	0.0892	-0.141	0.666	-0.386 (inactive)	0.0478	0.188	1.19 (inactive)	0.368	-1.77 (inactive)	1.38 (inactive)	0.687 (inactive)	-0.509 (inactive)	0.236 (inactive)	0.476 (inactive)	1.53	-0.305	0.208 (inactive)	0.225
